The text below walks through data of PubChem BioAssay AID504652 (National Center for Advancing Translational Sciences (NCATS), 2011).

About 11,000 (3.1%) of roughly 360,000 compounds were called active. What follows is part of a selection rich in actives, with near analogues and random picks from the rest. Unmarked numbers belong to inactive results. Rule as the data show it: active = activity change below about -30%; inactive = the rest.
% is scaled to controls: 0 for no effect and ±100 for the full control effect.

Sequence of D(1A) dopamine receptor (Homo sapiens) (P21728 whole entry, looked up): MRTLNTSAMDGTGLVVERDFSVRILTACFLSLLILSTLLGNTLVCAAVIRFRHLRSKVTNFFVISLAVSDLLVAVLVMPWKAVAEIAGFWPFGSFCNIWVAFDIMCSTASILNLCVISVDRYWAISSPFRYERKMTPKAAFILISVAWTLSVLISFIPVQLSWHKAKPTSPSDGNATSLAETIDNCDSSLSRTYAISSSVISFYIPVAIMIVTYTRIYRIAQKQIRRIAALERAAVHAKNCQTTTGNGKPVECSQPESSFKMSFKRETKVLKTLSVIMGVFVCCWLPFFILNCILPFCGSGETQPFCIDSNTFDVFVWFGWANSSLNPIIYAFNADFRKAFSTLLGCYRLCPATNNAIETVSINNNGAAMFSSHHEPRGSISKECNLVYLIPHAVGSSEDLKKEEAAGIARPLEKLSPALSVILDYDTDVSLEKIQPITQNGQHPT

The assay deals with D(1A) dopamine receptor (Homo sapiens) (UniProt P21728). The assay can be described thus: Antagonist of Human D 1 Dopamine Receptor: qHTS. The settings on record: HEK293 TREx D1 cells, calcium flux, dopamine EC80; at 10 µM; active compounds read low. Summed up:
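Using tetracycline-induced force-coupled D1 Hek293 cells and a calcium dye, signals were followed for 180 s after compound, then for 180 s after EC80 dopamine, to detect inhibitors.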
As for `Cc1cccc(CCNC(=O)c2ccc3c(c2)nc2n3CCC(C)C2)c1` (stereo unspecified), the activity change, negative = inhibition was 2.06%. The result for `COc1ccc(NC(=O)CN2CCCN(Cc3ccccc3)S2(=O)=O)cc1` reads -2.48%; that for `COc1cc2[nH]c(=O)n(Cc3ccc(C(=O)NCc4ccc(C)cc4)cc3)c(=O)c2cc1OC`, 1.6%; that for `O=C(Nc1ccccc1F)c1ccccc1-c1ccc(C(F)(F)F)cc1`, -10%.

As for `COc1ccc(C(=O)c2oc3ccccc3c2NC(=O)COc2cccc(C)c2)cc1`, the activity change, negative = inhibition was -10.1%.

In the case of `CCCCOc1ccc(C(=O)Nc2cccc(-c3nc4ccccc4o3)c2C)cc1`, the activity change, negative = inhibition is -0.438%. The result for `CC(=O)c1ccc(NC(=O)c2nc(-c3ccc(C)cc3)n3c2CCCCC3)cc1` reads -2.03%.

As to `CCn1c(C(=O)Nc2cc(Cl)ccc2C)cc2sc(Cl)cc21`, the activity change, negative = inhibition is -0.309%.

For `Cc1ccc(S(=O)(=O)c2c(N)n(C)c3nc4ccccc4nc23)cc1`, the activity change, negative = inhibition was -3.59%. The result for `O=c1c2ccccc2[nH]c(=S)n1CCN1CCC(=C(c2ccc(F)cc2)c2ccc(F)cc2)CC1` reads -22.1%; that for `CCOC(=O)CC1COCCN1C(=O)c1cc(COc2ccc(F)c(F)c2)on1` (stereo unspecified), -41% (active); that for `O=C(NCc1ccco1)c1nn2cccnc2c1Cl`, 15.7%. The result for `COc1ccc(C(=O)C2CCCN(C(=O)c3cnsn3)C2)c(C)c1` (stereo unspecified) reads 22.1%; that for `Cc1c(CN2CCC(CO)(CCOc3ccccc3)CC2)[nH]c2ccc(Cl)cc12`, -2.77%. `CCCc1nn2c(=O)cc(COC(=O)c3ccc(NC(=O)C(C)Oc4ccccc4)cc3)nc2s1` (stereo unspecified): the activity change, negative = inhibition is 3.83%.

For the molecule `COc1ccc(/C=C/c2noc(-c3ccccc3O)n2)cc1OC`, the activity change, negative = inhibition was 4.82%. Consider `NC(=O)c1ccc(NC(=O)COC(=O)c2ccc([N+](=O)[O-])cc2)cc1`, for which the activity change, negative = inhibition was 1.67%. Then `CC1CCCN(c2csc3ccc(F)cc3c2=O)C1` (stereo unspecified), with -8.32%. Then `CCC(C)NC(=O)c1ccc(N2CCC3(CC2)OCCO3)c([N+](=O)[O-])c1` (stereo unspecified), with -7.67%; and `NS(=O)(=O)c1ccc2nc(NC(=O)C3=COCCO3)sc2c1`, with 1.85%; and `COc1ccc(-n2c(=O)c3ccccc3n(Cc3ccccc3Cl)c2=O)cc1`, with -11.1%. Then `CCc1ccc(NC(=O)CC2C(=O)NCCN2C(=S)Nc2ccccc2)cc1` (stereo unspecified), with -31.7% (active). With `O=C1CCCc2c1[nH]c1ccc(Br)cc21`, the activity change, negative = inhibition is 12%. For `CCCCOC(=O)CSc1ncnc2sc3c(c12)CCC(C)C3` (stereo unspecified), the activity change, negative = inhibition was -2.54%. Turning to `CCOC(=O)c1c(S(=O)(=O)NCC(=O)Nc2ccc(Cl)c(C(F)(F)F)c2)c(C)n(C)c1C`, the activity change, negative = inhibition was -17.1%. For `COc1cc([N+](=O)[O-])cc([N+](=O)[O-])c1NC(=O)N1CCOCC1`, the activity change, negative = inhibition was -32.7% (active). Then `Cc1ccc(CCNC(=O)c2nnc(Cc3cccc(F)c3)o2)cc1`, with -1.29%; and `N#Cc1cccc(Nc2c3c(nc4ccccc24)CCCC3)c1`, with -36.2% (active). Then `COc1cc(Br)cc2cc(S(=O)(=O)c3ccccc3)c(=O)oc12`, with -1.47%; and `COCCNC(=O)c1cc(-c2cccc(Cl)c2)on1`, with -5.13%. Then `COc1ccccc1CNC(=O)CCn1c(=O)c2ccccc2n(CC(=O)Nc2cccc(Cl)c2)c1=O`, with -3.25%; and `CCCCNC(=O)c1onc(CSc2cccc(OC)c2)c1C(=O)O`, with -73.2% (active); and `Cc1ccc(C(=O)Nc2cc3c(cc2N2CCCC2)n(C)c(=O)c(=O)n3C)cc1`, with 16%.

For `COc1ccc(NC(=O)N2CCCn3nc(C)cc32)cc1OC`, the activity change, negative = inhibition was -22.3%. Then `COc1ccc(Cl)cc1NC(=O)Cn1nc(-c2ccc(C)cc2)n(C)c1=S`, with -37.4% (active); and `CCC(=O)N(CCc1ccccc1)Cc1cc2cc(C)ccc2[nH]c1=O`, with 13.5%. `O=C(Cc1csc(Nc2nc(=S)[nH]c3ccccc23)n1)NCCCN1CCN(c2cccc(Cl)c2)CC1`: the activity change, negative = inhibition was -56.6% (active). Consider `Cc1ccc(NC(=S)NCc2ccccc2Cl)c(C)c1`, for which the activity change, negative = inhibition is -39.4% (active). For the molecule `Cc1cccc(OCC(=O)Nc2ccccc2F)c1`, the activity change, negative = inhibition is -0.963%. The result for `O=C(CN1C(=O)NC2(CCCC2)C1=O)OCCOc1ccc(F)cc1` reads -6.87%. For `COc1cc2ccccc2cc1C(=O)Nc1cccc(-c2nc3ccccc3o2)c1`, the activity change, negative = inhibition was -19.2%. `CC(C)C[C@H](CO)Nc1nc(N(C)c2cccc(Cl)c2)c2ncn(C(C)C)c2n1`: the activity change, negative = inhibition is -34% (active). Then `Cc1ccc(SCC(=O)Nc2ccc3oc(-c4ccccc4F)nc3c2)cc1`, with -5.46%. For `CCOC(=O)c1cc2c(=O)n3ccccc3nc2n(CC2CCCO2)c1=NC(=O)c1ccc(C(C)(C)C)cc1` (stereo unspecified), the activity change, negative = inhibition is -30.2% (active). Then `CSc1ncc(C(=O)NCc2ccccc2Cl)c(C(F)(F)F)n1`, with 2.06%; and `COc1cccc(NC(=O)CSc2cc(=O)n(C)c3ccc(Cl)cc23)c1`, with -17.9%; and `COc1cc(NC(=O)Nc2ccc(C)cc2)cc([N+](=O)[O-])c1`, with -3.95%. Then `Cc1ccccc1Nc1nc(N)nc(COC(=O)CCC(=O)c2ccc(F)cc2)n1`, with -23.2%. Then `O=c1cc(CCl)nc2scc(-c3ccccc3)n12`, with -12.4%.

With `CCOc1cccc(OCCCOc2cccc3cccnc23)c1`, the activity change, negative = inhibition was 7.73%. Then `CC(C)Oc1ccc(NC(=O)c2cc3ccccc3o2)cc1`, with -61.7% (active); and `COc1ccc(NC(=O)Nc2cccc(-c3noc(C)n3)c2)cc1`, with 8.89%. Then `O=C(Nc1ccc(N2CCN(C(=O)c3cccs3)CC2)cc1)c1cccnc1Cl`, with 2.63%; and `CCOC(=O)C1CCN(c2ncnc3c2c(-c2ccccc2)cn3-c2cccc(C)c2)CC1`, with 7.99%; and `COCCNCCOCCOc1cccc(OC)c1`, with 12.6%. The result for `O=C(NCCN1CCN(Cc2ccccc2)CC1)c1cc2c(=O)[nH]c3ccccc3c2s1` reads -7.42%; that for `Cc1cc(=O)c2cc(C(=O)Nc3cccc(C)c3C)ccc2[nH]1`, -7.41%; that for `COC(=O)C1=CN(c2ccc(F)c(F)c2)C=C(C(=O)OC)C1c1ccc([N+](=O)[O-])cc1`, 13.5%.

`Cn1ccnc1SCC(=O)Nc1ccc2c(c1)OCCO2`: the activity change, negative = inhibition was 7.91%. The result for `Cc1nn(-c2ccccc2)c(-n2cccc2)c1C(=O)O` reads -45.8% (active); that for `Cc1nc2nc(NCc3cccc(Br)c3)[nH]n2c(=O)c1Cc1ccccc1`, -2.6%. Then `CCC(=O)N1CCc2cc(S(=O)(=O)NC(C(=O)N3CCc4ccccc4C3)C(C)C)ccc21` (stereo unspecified), with -32.3% (active). For the molecule `Cc1ccc(-c2nc(Cn3c(=O)cc(-c4ccccc4)c4c(C)nn(C)c43)c(C)o2)cc1`, the activity change, negative = inhibition is 12%. Then `CCCCN(CC)CCCNC(=O)c1nn(C)c2c1CSc1ccccc1-2`, with 13%.

Consider `CCc1nn(CC(=O)Nc2cc(C)cc(C)c2)c(=O)c2cc3sccc3n12`, for which the activity change, negative = inhibition is 3.41%. The result for `CC1CCCCN1Cc1c(O)ccc2c(=O)c(-c3cccc(Cl)c3)c(C(F)(F)F)oc12` (stereo unspecified) reads 8.91%; that for `Cc1ccc(NC(=O)Cn2nnc3sc4c(c3c2=O)CCC(C)C4)cc1` (stereo unspecified), -17.2%; that for `CCOC(=O)c1cc(-c2ccc(OC)c(S(=O)(=O)Nc3ccc(OC)cc3OC)c2)on1`, -13.6%.

On to `CC(NC(=O)CCc1cn(Cc2ccccc2Cl)c2ccccc12)c1ccccc1` (stereo unspecified), for which the activity change, negative = inhibition is -6.68%.

With `O=C(Nc1ccc(-c2nc3cc(NC(=O)c4ccccc4Cl)ccc3o2)cc1)c1ccccc1Cl`, the activity change, negative = inhibition is 6.02%. The result for `Cc1ccc(Nc2nnc(-c3ccc(C)c(S(=O)(=O)N4CCCCC4)c3)c3ccccc23)cc1` reads -4.3%; that for `O=Cc1c(N2CCN(c3cccc(Cl)c3)CC2)nc2ccccn2c1=O`, -43.5% (active). Then `Cc1ccc(C)c(N2CCN(C(=O)CN3C(=O)COc4ccc(S(=O)(=O)N5CCCCCC5)cc43)CC2)c1`, with -0.74%; and `Cc1cccc(NC(=O)C2CCN(S(=O)(=O)c3c(C)noc3/C=C/c3ccco3)CC2)c1`, with -5.72%. On to `CCOC(=O)c1c(C)[nH]c(CCC(=O)NCCCN2CCN(c3cccc(Cl)c3)CC2)c1C`, for which the activity change, negative = inhibition is -31.4% (active). The result for `COc1ccccc1/C=C/c1nc(C#N)c(NC(C)c2ccccc2)o1` (stereo unspecified) reads 4.56%. The result for `N#Cc1nc(Nc2cccc(Cl)c2)nc(NC2CCCC2)n1` reads -6.69%; that for `Cc1ccc(/C=C(\C#N)C(=O)Nc2cc(C)ccc2C)cc1`, 2.52%. The result for `NS(=O)(=O)c1ccc(CCNc2nc(C(F)(F)F)nc3ccccc23)cc1` reads -36% (active). Regarding `COc1ccc(CCn2cc3c(c2-c2ccc(Br)cc2)c(=O)n(C)c(=O)n3C)cc1OC`, the activity change, negative = inhibition is 2.27%.

`OC(COc1ccc2c(c1)CCC2)CN1CCN(c2cccc(Cl)c2)CC1` (stereo unspecified): the activity change, negative = inhibition was -0.524%. Consider `O=C(NC1CCCCC1)c1ccc(Cn2c(SCc3ccccc3)nc3cccnc32)cc1`, for which the activity change, negative = inhibition is -1.21%. Regarding `Cn1c(=N)n(CC(O)c2cccs2)c2ccccc21` (stereo unspecified), the activity change, negative = inhibition is -34.7% (active). Then `CC1=C(C(=O)OCc2ccc(C)cc2)C(c2c(Cl)cccc2Cl)CC(=O)N1` (stereo unspecified), with 4.89%; and `CCCN1CCN(CCCNC(=O)c2ccc3nc(Cc4ccccc4)oc3c2)CC1`, with -1.19%; and `O=C(c1cc(COc2ccc(F)c(F)c2)on1)N1CCOCC1`, with -16.4%.
